Only some compounds are listed: those with a hit (about 3.4% of all), similar ones and a draw of the others.
GPR151 ag = activators of human GPR151. Q8TDV0. PathHunter beta-arrestin GPR151 cells, luminescence. activation, % at 11.2 µM. 650,000 compounds, 1% hits. AID 1508602; in the data active = activation above about 4.9%;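 also: 0% = median of compound wells and 100% = cells with positive control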
MITF inh = blocks human microphthalmia-associated transcription factor. O75030. AlphaScreen MITF homodimerization, bead proximity signal. inhibition, % at 2.6 µM. 650,000 compounds, 0.91% hits; in the data active = inhibition above about 50%;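 also: 0% = vehicle wells with protein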
TEAD-YAP inh = TEAD-YAP interaction inhibition; HEK-TIYL cells, TEAD-Gal4/YAP UAS-luciferase luminescence; inhibition, % at 9.12 µM; 640,000 compounds, 1.4% hits; AID 1259422; in the data active = inhibition above about 32%;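 also: 0% = median of test compound wells and 100% = reference inhibitor wells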
FBW7 activator = activators of human E3 ligase FBW7; Q969H0; AlphaScreen FBW7–phospho-cyclin E peptide binding, activator screen; normalized activity (activation), % at 26.1 µM; 650,000 compounds, 0.13% hits; AID 1259310; in the data active = normalized activity above about 1.9%;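 also: purified mutant Fbw7 with reduced substrate affinity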
Target sequence (Q969H0 whole entry, looked up): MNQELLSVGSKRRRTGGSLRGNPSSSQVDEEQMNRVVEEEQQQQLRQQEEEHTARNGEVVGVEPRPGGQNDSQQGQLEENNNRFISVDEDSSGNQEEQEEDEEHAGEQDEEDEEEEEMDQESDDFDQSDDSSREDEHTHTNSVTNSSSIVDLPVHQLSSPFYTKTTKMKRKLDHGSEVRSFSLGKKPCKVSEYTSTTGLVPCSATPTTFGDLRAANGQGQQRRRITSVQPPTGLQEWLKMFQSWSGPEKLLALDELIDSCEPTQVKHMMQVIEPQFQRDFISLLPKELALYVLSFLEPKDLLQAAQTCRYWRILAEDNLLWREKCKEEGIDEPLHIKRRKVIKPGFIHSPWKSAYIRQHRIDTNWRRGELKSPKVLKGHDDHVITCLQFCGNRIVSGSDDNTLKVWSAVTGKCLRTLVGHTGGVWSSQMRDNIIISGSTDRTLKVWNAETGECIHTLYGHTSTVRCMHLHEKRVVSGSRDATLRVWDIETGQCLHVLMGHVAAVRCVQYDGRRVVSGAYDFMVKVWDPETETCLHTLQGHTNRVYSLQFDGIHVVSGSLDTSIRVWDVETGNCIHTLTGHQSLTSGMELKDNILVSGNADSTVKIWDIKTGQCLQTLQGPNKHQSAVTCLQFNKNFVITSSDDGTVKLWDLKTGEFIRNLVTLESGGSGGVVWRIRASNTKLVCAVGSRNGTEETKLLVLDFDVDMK
MITF inh conf = confirmation of human MITF inhibitors; AlphaScreen MITF homodimerization, biotin/His-MITF beads; shares compounds with MITF inh; inhibition, % at 2.6 µM; 4,700 compounds, 16% hits;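 active = inhibition above a cutoff derived from the DMSO control wells, cut at about 28% in these data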;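 also: 0% = MITF dimer wells with DMSO only; inhibitors lower the bead chemiluminescence by keeping MITF from dimerizing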
AlphaScreen DR = optically interferes with AlphaScreen signal in dose response | shares compounds with MITF inh | 480 compounds, 6% hits | IC50, µM | AlphaScreen optical interference counterscreen, cell-free; call rule not given here
AS interf ctr = optically interferes with AlphaScreen signal; LysRS AlphaScreen counterscreen, signal interference, triplicate; shares compounds with MITF inh; 4,700 compounds, 7.6% hits; inhibition, % at 2.6 µM;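 active = inhibition above a cutoff derived from the DMSO control wells, cut at about 30% in these data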
Active calls of the source: *; . = no result given.

SMILES | GPR151 ag | MITF inh | TEAD-YAP inh | FBW7 activator | MITF inh conf | AS interf ctr | others
O=C(COC(=O)/C=C/c1ccco1)NC1CCCCC1 | 3.8 | 8.2 | 6.6 | 0.0 | . | .
O=C(NCCCN1CCN(c2ccc(Cl)cc2)CC1)Nc1ccc(F)cc1 | 0.5 | -7.2 | -8.7 | -0.3 | . | .
COc1cc2cc3c(N)c(C(=O)Nc4sc(C)c(C)c4C#N)sc3nc2cc1OC | 1.2 | 62.3* | -0.5 | -0.2 | 70.1* | 22.4 | AlphaScreen DR=>6.48
Nc1nc(Nc2ccccc2)cc(-c2ccccc2)n1 | -1.1 | 5.1 | 2.4 | -0.1 | . | .
O=S(=O)(c1ccc2ccccc2c1)N1CCN(Cc2ccc(F)cc2)CC1 | 0.4 | 53.8* | 10.6 | -0.2 | 11.6 | 12.0
O=C(CCSc1nnc2ccccn12)Nc1ccc(F)cc1 | 0.1 | 67.1* | -3.4 | -0.1 | 10.8 | -6.7
C1=CCC(CN2CCN(C3CCCCC3)CC2)CC1 (centres undefined) | -0.2 | 51.4* | -1.0 | 0.1 | 11.9 | 16.1
COC(=O)CNC(=O)c1sc2ncn(CC(=O)N3CCC(C)CC3)c(=O)c2c1C | -1.0 | 1.3 | 3.9 | 0.4 | . | .
O=C(c1ccc(F)cc1)N1CCN(Cc2ccc3ccccc3c2)CC1 | 2.6 | 57.5* | 14.6 | 0.7 | -8.2 | -6.5
Clc1ccc(OCCOCCn2cncn2)cc1Cl | -1.9 | 79.5* | -2.5 | 0.1 | 8.0 | 21.0
CN(CC(=O)N1CCC(CO)(Cc2ccccc2Cl)CC1)Cc1cccnc1 | 1.0 | -1.0 | -9.3 | -0.1 | . | .
COc1cc(OC)c(OC)cc1CN1CCN(CC2CC3C=CC2C3)CC1 (centres undefined) | 0.9 | 56.9* | -4.4 | -0.2 | -6.4 | -8.2
Cc1ccc([N+](=O)[O-])cc1S(=O)(=O)Nc1ccc(Nc2ncccc2[N+](=O)[O-])cc1 | 1.2 | 96.9* | -8.1 | -0.3 | 97.2* | -6.2 | AlphaScreen DR=>6.64
Cc1ccccc1CN1CCN(CCOCCO)CC1 | 0.2 | 69.1* | -4.5 | -0.1 | 0.3 | 2.1
Cc1ccc(NC(=O)C2(N3C(=O)CC3c3ccco3)CCCCC2)cc1 (centres undefined) | 0.7 | 67.8* | -4.8 | 0.0 | 1.4 | 17.3
COc1ccc(CCn2c(C)cc(C(=O)CSc3nnc(C)s3)c2C)cc1 | 0.4 | -2.3 | 3.5 | -0.1 | . | .
COc1cccc(CN2CCN(C(=O)c3cccc(OC)c3OC)CC2)c1 | -0.5 | 53.9* | 5.1 | -0.2 | 9.2 | 6.9
Clc1ccc(-c2cnc3ccc(NCc4ccc5c(c4)OCO5)nn23)cc1 | -0.6 | 0.0 | -8.6 | 0.7 | . | .
CCOC(=O)Cc1[nH]nc2c1C1(C(=O)N(CC)c3ccccc31)C(C#N)=C(N)O2 (centres undefined) | 0.2 | 60.1* | -0.9 | -1.1 | 27.5* | -16.0 | AlphaScreen DR=>6.48
Cc1nc(S(=O)(=O)c2ccccc2)c(SCc2ccc([N+](=O)[O-])cc2)o1 | -0.9 | 61.9* | 9.1 | 0.0 | -0.6 | 32.9*
CC(=O)Nc1ccc(NC(=O)Cc2ccc(Br)cc2)cc1 | -1.4 | 58.5* | -7.5 | 0.5 | 19.2 | 7.5
CN(C)CCCNCC(=O)NN(c1ccccc1)c1ccccc1 | 1.1 | 63.6* | 2.2 | 0.0 | -7.2 | -2.1
COc1ccc(S(=O)(=O)N(C)C)cc1Br | -0.3 | 8.3 | -8.5 | 0.6 | . | .
O=C(CN1CCNC(=O)C1)NCCc1ccc(F)cc1 | 3.9 | 0.6 | -1.5 | 0.1 | . | .
COc1ccc(S(=O)(=O)N2CCN(Cc3cc(OC)c(OC)c(OC)c3)CC2)cc1 | -1.7 | 55.9* | 1.4 | 0.0 | -1.4 | 9.0
SMILES | GPR151 ag | MITF inh | TEAD-YAP inh | FBW7 activator | MITF inh conf | AS interf ctr | others
CCOC(=O)CNC(=O)Cn1c(=O)n(-c2ccccc2)c(=O)c2oc3ccccc3c21 | 1.4 | 29.4 | -2.9 | -0.1 | . | .
O=C(c1ccccc1Br)N1CCN(c2ccccn2)CC1 | 2.1 | -0.9 | -5.2 | 0.0 | . | .
CCOc1ccc(CN2CCN(Cc3cc(OC)c(OC)cc3OC)CC2)cc1 | -0.5 | 73.6* | -0.1 | -0.1 | 1.7 | 8.1
COc1ccc(CN2CCN(CC3CC4C=CC3C4)CC2)c(OC)c1 (centres undefined) | 1.5 | 72.0* | 0.9 | -0.4 | 5.1 | -1.0
CC(=O)n1c(SCC(=O)NCc2ccccc2)nc2ccccc21 | -0.9 | -5.0 | -56.6 | 0.0 | . | .
Cc1ccccc1CN1CCN(CC2CC3C=CC2C3)CC1 (centres undefined) | -1.8 | 76.6* | 1.2 | -0.3 | -1.3 | 12.3
CC(C(=O)N(C)Cc1ccccc1)N1CCN(C/C=C/c2ccccc2)CC1 (centres undefined) | -1.1 | 59.1* | -5.2 | -0.3 | 9.1 | 16.2
Cc1ncc(CO)c(/C=N/Nc2nc3ccccc3o2)c1O | -0.5 | 65.2* | 11.4 | -1.4 | 19.0 | 46.8*
COc1ccccc1CN1CCN(Cc2cccc(OC)c2OC)CC1 | 1.5 | 86.2* | -2.5 | 0.0 | 4.9 | 16.6
COc1ccc(N2CC(CNC(=O)Cc3ccc(F)cc3)CC2=O)cc1 (centres undefined) | -0.6 | 55.0* | 3.7 | 0.1 | -16.4 | -3.2
O=C(c1ccc(F)cc1)N1CCN(C2CCN(Cc3ccccc3)CC2)CC1 | -1.5 | 57.2* | 12.6 | 0.8 | 9.4 | 18.3
COc1ccc(OC)c(CN2CCC(N3CCCCC3)CC2)c1 | 0.0 | 52.3* | 8.3 | -0.1 | 9.7 | 8.6
CC(C)C(C)NC(=O)CSc1nnc(NCc2ccccc2)s1 (centres undefined) | 0.7 | 53.1* | -9.2 | 0.1 | 2.8 | 8.1
O=C(Nc1cccc(Cl)c1Cl)C(=O)NC1CCCC1 | -0.5 | 7.7 | -23.6 | -0.1 | . | .
COC(=O)C1=CN(N(C(C)=O)C(C)=O)C(=O)CC1 | -0.3 | -7.9 | 1.1 | 0.0 | . | .
CC(C)(C)c1ccc(OCCn2cncn2)c(Cl)c1 | -0.7 | 57.7* | -10.3 | -0.2 | 31.9* | 18.0 | AlphaScreen DR=>6.48
Cc1ccc(/C=C/C(=O)NCc2ccco2)o1 | -1.2 | 64.5* | -10.0 | -0.1 | 65.6* | 39.1*
Cc1cc(O)c2c(c1)C(=O)c1cccc(O)c1C2=O | 0.0 | 15.4 | -2.5 | -0.3 | . | .
Cc1ccc(Nc2nc(-c3ccncc3)cs2)c(C)c1 | 1.7 | -0.1 | -74.2 | -0.1 | . | .
Cn1cnnc1SCc1ccccc1Cl | 1.1 | 0.5 | 11.6 | 0.0 | . | .
CN(C)CCCN1C(=O)C(=O)/C(=C(\O)c2ccccc2)C1c1ccco1 (centres undefined) | -0.4 | 75.2* | -1.4 | 0.4 | -3.6 | -11.9
COc1ccc(S(=O)(=O)N2CCN(c3ccccc3)CC2)cc1Br | -1.9 | 1.0 | 8.0 | 0.5 | . | .
COc1cccc(C(=O)Nc2nc(COc3ccccc3)cs2)c1OC | 1.9 | -10.3 | -8.5 | 0.0 | . | .
CN1CCCN(Cc2ccc3c(c2)OCO3)CC1 | 3.0 | 52.1* | -4.0 | -0.1 | 2.1 | 0.6
CCOc1ccc(CN2CCN(S(C)(=O)=O)CC2)cc1 | -0.4 | 66.0* | 5.4 | 0.1 | -4.8 | -1.7
CCOC(=O)Cn1c(=O)oc2cc(Br)ccc21 | 0.3 | -2.5 | 0.4 | 0.0 | . | .
COc1cc(CN2CCN(S(C)(=O)=O)CC2)ccc1OCc1ccccc1 | 1.6 | 54.4* | 6.0 | 0.1 | 1.5 | 10.6
Cc1ccc(CN2CCc3nnc(C(C)NC(=O)C(C)C)n3CC2)c(C)c1 (centres undefined) | -0.9 | -15.9 | 6.6 | 0.1 | . | .

High-throughput results from PubChem.
